Results published in ChEMBL document CHEMBL1857833, “Screening and optimization of specific chemical series against human African Trypanosomiasis (HAT)”.
In all, about 4,400 compounds went through this assay and about 390 (8.9%) showed an effect of 50% or more. The sample as a whole holds a higher share of strong results than the screen did.

The compounds below were run on Trypanosoma brucei (assay: DNDI: Inhibition of Human African Trypanosomiasis, SBRI 427, in vitro at 2 ug.mL-1).
Type: functional

Question: With `CCN(CC)CCNCc1coc(-c2ccc(F)cc2)n1` as the compound, how does the “% inhibition” value read?
Answer: -17%

Question: How did the “% inhibition” value turn out when `COc1cc(C)ccc1Oc1ncccc1/C(=N/O)N(C)C1CCN(C)CC1` was run?
Answer: -9%

Question: For `Cc1cccc(N2CCN(Cc3coc(-c4ccccc4F)n3)CC2C)c1` (stereo not drawn), which “% inhibition” value is on record?
Answer: -21%

Question: `N/C(=N\O)c1cccnc1Oc1ccc(Cl)cc1` was tested. Which “% inhibition” value did it give?
Answer: 59%

Question: How did the “% inhibition” value turn out when `Cc1ccc(/C(=N/O)NCc2cc(F)cc(F)c2)c(OCc2cccc(F)c2)n1` was run?
Answer: -12%

Question: Which “% inhibition” value does the source give for `Cc1ccc(/C(=N/O)N2CCCCC2)c(Oc2ccc(F)cc2)n1` here?
Answer: 24%

Question: With `CN(CCCNCc1coc(-c2ccc(C(F)(F)F)cc2)n1)c1ccccc1` as the compound, how does the “% inhibition” value read?
Answer: -7%

Question: How did the “% inhibition” value turn out when `CCOc1ccccc1Oc1ncccc1/C(=N/O)N1CCC=N1` was run?
Answer: 13%

Question: `CCN(CC)c1cccc(Oc2ncccc2/C(=N/O)NC2CC(C)CC(C)(C)C2)c1` (stereo not drawn) was tested. Which “% inhibition” value did it give?
Answer: -6%

Question: `O/N=C(\NCC1CCCCC1)c1ccc(Oc2c(F)c(F)cc(F)c2F)nc1` was tested. Which “% inhibition” value did it give?
Answer: 40%

Question: `COc1ccccc1CCNCc1coc(-c2cccc3ccccc23)n1` was tested. Which “% inhibition” value did it give?
Answer: 43%

Question: `Cc1ccc(/C(N)=N/O)c(Oc2cccc3ccc(C)nc23)n1` was tested. Which “% inhibition” value did it give?
Answer: 13%

Question: For `COc1ccc(N2CCN(Cc3coc(-c4ccc(F)cc4)n3)CC2)cc1`, which “% inhibition” value is on record?
Answer: -1%

Question: For `CC(C)COc1ncccc1/C(=N/O)NC1CC(C)CC(C)(C)C1` (stereo not drawn), which “% inhibition” value is on record?
Answer: -8%

Question: Which “% inhibition” value does the source give for `CCN(/C(=N\O)c1ccnc(Oc2ccc(F)c(F)c2)c1)C(C)C` here?
Answer: 43%

Question: How did the “% inhibition” value turn out when `Cc1ccc(/C(=N/O)N2CCCCCC2)c(OCc2ccccn2)n1` was run?
Answer: 28%

Question: With `COc1cc2c(cc1OC)C(C(C)C)N(Cc1coc(-c3ccc(C)cc3)n1)CC2` (stereo not drawn) as the compound, how does the “% inhibition” value read?
Answer: 27%

Question: `COc1ccc(-c2nc(CNC3CCN(Cc4ccccc4)C3)co2)cc1` (stereo not drawn) was tested. Which “% inhibition” value did it give?
Answer: 12%

Question: Which “% inhibition” value does the source give for `CCc1ccc(Oc2ncccc2/C(=N/O)N2CCN(C)CC2)cc1` here?
Answer: -4%

Question: How did the “% inhibition” value turn out when `Cc1ccc(N(C)Cc2coc(-c3ccccc3Cl)n2)cc1` was run?
Answer: -9%

Question: For `Cc1cc(C)cc(CN/C(=N\O)c2cccnc2Oc2cccc(C)c2C)c1`, which “% inhibition” value is on record?
Answer: -13%

Question: `COc1ccc(Oc2ncccc2/C(=N/O)NCc2cccc(OC)c2)cc1` was tested. Which “% inhibition” value did it give?
Answer: -6%

Question: Which “% inhibition” value does the source give for `CC(C)c1ccc(NCc2coc(-c3ccc(F)cc3)n2)cc1` here?
Answer: 7%

Question: How did the “% inhibition” value turn out when `C/C(=C\C#N)N/C(=N\O)c1ccnc(Oc2cc(C)ccc2C(C)C)c1` was run?
Answer: 21%

Question: With `CSc1ccc(Oc2nc(C)ccc2/C(=N/O)NC2CC(C)CC(C)(C)C2)cc1` (stereo not drawn) as the compound, how does the “% inhibition” value read?
Answer: 10%

Question: With `Cc1cccc(-c2nc(CNCCCn3ccnc3)co2)c1` as the compound, how does the “% inhibition” value read?
Answer: -8%

Question: `CCCN/C(=N\O)c1ccc(C)nc1Oc1cccc(C(C)C)c1` was tested. Which “% inhibition” value did it give?
Answer: 4%

Question: For `Cc1cc(N)nn1Cc1coc(-c2ccc(OC(F)(F)F)cc2)n1`, which “% inhibition” value is on record?
Answer: 97%

Question: With `COc1cc(C)ccc1Oc1nc(C)ccc1/C(=N/O)NC1CCCC1` as the compound, how does the “% inhibition” value read?
Answer: -8%

Question: With `Cc1ccc(/C(=N/O)NCc2ccco2)c(Oc2ccc(Cl)cc2-c2ccno2)n1` as the compound, how does the “% inhibition” value read?
Answer: 13%

Question: Which “% inhibition” value does the source give for `COC(=O)C1CCN(/C(=N\O)c2ccnc(Oc3ccc(F)c(Cl)c3)c2)CC1` here?
Answer: -5%

Question: `CCOc1cccc(-c2nc(CN3CCN(c4cc(C)nc5ccccc45)CC3)co2)c1` was tested. Which “% inhibition” value did it give?
Answer: 11%

Question: With `CSc1ccccc1Oc1ncccc1/C(=N/O)N1CCN(c2ccccc2)CC1` as the compound, how does the “% inhibition” value read?
Answer: 22%

Question: For `O/N=C(\NCc1cccnc1)c1ccc(Oc2ccc3oc4ccccc4c3c2)nc1`, which “% inhibition” value is on record?
Answer: 84%

Question: How did the “% inhibition” value turn out when `Fc1cccc(-c2nc(CNCc3cccc4ccccc34)co2)c1` was run?
Answer: 17%

Question: With `CC1CCC(N/C(=N\O)c2cccnc2Oc2ccc(-n3cncn3)cc2)CC1` (stereo not drawn) as the compound, how does the “% inhibition” value read?
Answer: 98%

Question: For `CC(C)(C)c1ccc(-c2nc(Cn3nc(N)cc3-c3ccccc3)co2)cc1`, which “% inhibition” value is on record?
Answer: 9%

Question: How did the “% inhibition” value turn out when `Cc1ccc(/C(=N/O)NC2CC(C)CC(C)(C)C2)c(Oc2cc(Cl)ccc2Cl)n1` (stereo not drawn) was run?
Answer: 7%

Question: For `Cc1ccc(Oc2ncccc2/C(=N/O)N2CCC3CCCCC3C2)c2c1CCC2` (stereo not drawn), which “% inhibition” value is on record?
Answer: -7%

Question: For `Cc1ccc([C@@H](C)NCc2coc(-c3ccc(Cl)cc3Cl)n2)cc1`, which “% inhibition” value is on record?
Answer: 14%

Question: How did the “% inhibition” value turn out when `Clc1cccc(N2CCN(Cc3coc(-c4ccccc4Br)n3)CC2)c1` was run?
Answer: 7%

Question: `CCOc1ccccc1-c1nc(CNc2ccccc2)co1` was tested. Which “% inhibition” value did it give?
Answer: 6%

Question: For `CCC(CC)N/C(=N\O)c1ccc(Oc2cc(Cl)ccc2Cl)nc1`, which “% inhibition” value is on record?
Answer: 84%

Question: With `O/N=C(\NCc1ccccc1)c1cccnc1Oc1ccc(F)cc1Cl` as the compound, how does the “% inhibition” value read?
Answer: 94%

Question: How did the “% inhibition” value turn out when `CC1CCC(N/C(=N\O)c2cccnc2Oc2ccccc2Cl)CC1` (stereo not drawn) was run?
Answer: 99%

Question: How did the “% inhibition” value turn out when `CCC(C)(C)N/C(=N\O)c1ccc(Oc2cccc(C)c2)nc1` was run?
Answer: 67%

Question: How did the “% inhibition” value turn out when `COC(=O)C1CCN(/C(=N\O)c2cccnc2OCc2ccccc2)CC1` was run?
Answer: 61%

Question: Which “% inhibition” value does the source give for `Cc1ccccc1-c1nc(CNC2CCCCCC2)co1` here?
Answer: 61%

Question: How did the “% inhibition” value turn out when `CSc1ccc(Oc2nc(C)ccc2/C(=N/O)NCCN(C)C)cc1C` was run?
Answer: -3%

Question: How did the “% inhibition” value turn out when `CSc1ccccc1Oc1ncccc1/C(=N/O)Nc1ccccc1` was run?
Answer: 71%

Question: With `N/C(=N\O)c1ccnc(Oc2cc(Cl)ccc2Cl)c1` as the compound, how does the “% inhibition” value read?
Answer: 20%

Question: `CC(C)CN(C)Cc1coc(-c2ccccc2Cl)n1` was tested. Which “% inhibition” value did it give?
Answer: 1%

Question: `Cc1ccc(Oc2cc(/C(=N/O)NCc3cccnc3)ccn2)c(C)c1` was tested. Which “% inhibition” value did it give?
Answer: -3%

Question: `CCC(NCc1coc(-c2ccc(OC(F)(F)F)cc2)n1)c1ccccc1` (stereo not drawn) was tested. Which “% inhibition” value did it give?
Answer: -21%

Question: Which “% inhibition” value does the source give for `Cc1ccc(Oc2nc(C)ccc2/C(N)=N/O)c(C)c1` here?
Answer: 11%

Question: For `Cc1ccc(/C(=N/O)NCc2ccccn2)c(Oc2cc(Cl)ccc2Cl)n1`, which “% inhibition” value is on record?
Answer: 30%

Question: With `CSc1ccc(Oc2cc(/C(=N/O)N3CC(C)CC(C)C3)ccn2)cc1` (stereo not drawn) as the compound, how does the “% inhibition” value read?
Answer: 18%

Question: With `Cc1ccc(/C(=N/O)NCCN2CCOCC2)c(Oc2ccc3ccccc3c2)n1` as the compound, how does the “% inhibition” value read?
Answer: 15%

Question: With `CCOc1ccccc1-c1nc(CN[C@H](C)c2ccc(C)cc2)co1` as the compound, how does the “% inhibition” value read?
Answer: 10%

Question: With `FC(F)(F)CNCc1coc(-c2ccc(Cl)cc2Cl)n1` as the compound, how does the “% inhibition” value read?
Answer: 23%

Question: For `Clc1cccc(N2CCN(Cc3coc(-c4ccco4)n3)CC2)c1`, which “% inhibition” value is on record?
Answer: 10%

Question: How did the “% inhibition” value turn out when `CCCN(CCC)Cc1coc(-c2ccccc2Cl)n1` was run?
Answer: 16%

Question: Which “% inhibition” value does the source give for `COc1cccc(CN/C(=N\O)c2ccc(C)nc2Oc2cc(Cl)ccc2Cl)c1` here?
Answer: -48%

Question: `C=CCN(Cc1coc(-c2cccc(OC)c2)n1)c1ccccc1` was tested. Which “% inhibition” value did it give?
Answer: 35%

Question: With `Cc1ccc(/C(=N/O)NC2CC2)c(Oc2cccc3cccnc23)n1` as the compound, how does the “% inhibition” value read?
Answer: 29%

Question: For `C#CCNCc1coc(-c2ccc(Cl)cc2Cl)n1`, which “% inhibition” value is on record?
Answer: 3%

Question: `CC(C)COc1ncccc1/C(=N/O)N1CCC2CCCCC2C1` (stereo not drawn) was tested. Which “% inhibition” value did it give?
Answer: -17%

Question: How did the “% inhibition” value turn out when `CC1CCC(N/C(=N\O)c2ccnc(Oc3cccc4cccnc34)c2)CC1` (stereo not drawn) was run?
Answer: 95%
